From PubChem BioAssay AID1159580 (chemical genetic matrix, 2015)
Several values for one entry are separate records, joined by “and”; a condition that tells them apart may be missing. Equal values may be shown once. The campaign covered roughly 5,500 compounds. About 2,000 (36%) were called active. Inconclusive results (about 18%) are left out. Rule as the data show it: active = normalized growth mostly below about 0.91 (no sharp cut-off); inconclusive = no clear call, values can overlap the other calls; inactive = mostly above about 0.92. Some of the results follow.

Test: chemical genetic growth profiling, strain panel (AID 1159580);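 also: tested at 20 µM; growth read once vehicle control cultures reached saturation at 30 °C; 1 = growth at the plate median or of vehicle wells; lower values mean less growth of the strain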
Conditions: S. cerevisiae deletion strains, growth OD

Measured: normalized growth

O=C1N=C(O)CN1/N=C\c1ccc(-c2ccc([N+](=O)[O-])cc2)o1
inactive: locus YAL013W, strain DEP1, stronger effect = lower value 1.01 and 0.985 | locus YAL021C, strain ccr4, stronger effect = lower value 0.948 | locus YAL026C, strain drs2, stronger effect = lower value 0.981 | locus YAL030W, strain snc1, stronger effect = lower value 0.986 | locus YAL040C, strain CLN3, stronger effect = lower value 1.03 | locus YBL061C, strain skt5, stronger effect = lower value 1 | locus YBR009C, strain hhf1, stronger effect = lower value 1 | locus YBR021W, strain FUR4, stronger effect = lower value 1.03 | locus YBR023C, strain chs3, stronger effect = lower value 0.998 | locus YBR171W, strain sec66, stronger effect = lower value 0.98 | locus YBR229C, strain ROT2, stronger effect = lower value 1.01 | locus YBR231C, strain swc5, stronger effect = lower value 0.971 | locus YBR279W, strain paf1, stronger effect = lower value 0.974 | locus YCL011C, strain gbp2, stronger effect = lower value 0.989 | locus YCL016C, strain dcc1, stronger effect = lower value 0.985 | locus YCL029C, strain bik1, stronger effect = lower value 1.04 | locus YCL061C, strain MRC1 (second series), stronger effect = lower value 1.01 | locus YCL061C, strain MRC1, stronger effect = lower value 0.987 | locus YCL069W, strain vba3, stronger effect = lower value 0.974 | locus YCR088W, strain abp1, stronger effect = lower value 0.973 | locus YDL005C, strain med2, stronger effect = lower value 0.973 | locus YDL035C, strain GPR1, stronger effect = lower value 1.03 | locus YDL040C, strain nat1, stronger effect = lower value 0.978 | locus YDL074C, strain BRE1, stronger effect = lower value 1.04 | locus YDL101C, strain DUN1, stronger effect = lower value 1.01 | locus YDL134C, strain PPH21, stronger effect = lower value 1.02 | locus YDL185W, strain tfp1, stronger effect = lower value 1.04 | locus YDL192W, strain arf1, stronger effect = lower value 1.03 | locus YDR001C, strain nth1, stronger effect = lower value 0.977 | locus YDR069C, strain doa4, stronger effect = lower value 0.987 | locus YDR101C, strain arx1, stronger effect = lower value 1.02 | locus YDR137W, strain rgp1, stronger effect = lower value 0.918 | locus YDR150W, strain NUM1, stronger effect = lower value 1.03 and 1 | locus YDR159W, strain sac3, stronger effect = lower value 0.966 | locus YDR162C, strain NBP2, stronger effect = lower value 1.02 | locus YDR195W, strain ref2 0.988 | locus YDR297W, strain sur2, stronger effect = lower value 0.984 | locus YDR318W, strain mcm21, stronger effect = lower value 1.02 | locus YDR334W, strain swr1, stronger effect = lower value 0.949 | locus YDR335W, strain msn5, stronger effect = lower value 0.985 | locus YDR363W, strain ESC2, stronger effect = lower value 0.996 | locus YDR388W, stronger effect = lower value 1.03 | locus YDR392W, strain spt3, stronger effect = lower value 0.942 | locus YDR502C, strain sam2, stronger effect = lower value 1.01 | locus YEL003W, strain gim4, stronger effect = lower value 0.986 | locus YEL037C, strain rad23, stronger effect = lower value 0.974 | locus YEL061C, strain CIN8 (second series), stronger effect = lower value 0.97 | locus YEL061C, strain CIN8, stronger effect = lower value 1.02 | locus YER002W, strain NOP16, stronger effect = lower value 1 | locus YER015W, strain faa2, stronger effect = lower value 0.968 | locus YER016W, strain bim1, stronger effect = lower value 0.99 | locus YER110C, stronger effect = lower value 1.03 | locus YER111C, strain swi4, stronger effect = lower value 0.968 | locus YER155C, strain BEM2 (second series), stronger effect = lower value 0.955 | locus YER155C, strain BEM2, stronger effect = lower value 1.01 | locus YER167W, strain BCK2, stronger effect = lower value 1.03 | locus YFR010W, strain ubp6, stronger effect = lower value 0.984 | locus YGL078C, strain dbp3, stronger effect = lower value 1.04 | locus YGL086W, strain mad1, stronger effect = lower value 1.02 | locus YGL167C, strain pmr1, stronger effect = lower value 0.994 | locus YGL173C, strain kem1, stronger effect = lower value 0.99 | locus YGL227W, strain vid30, stronger effect = lower value 0.986 | locus YGL240W, strain doc1, stronger effect = lower value 0.977 | locus YGL248W, strain PDE1, stronger effect = lower value 1.02 | locus YGL253W, strain hxk2, stronger effect = lower value 0.987 | locus YGR078C, strain PAC10, stronger effect = lower value 1.02 and 1.01 | locus YGR135W, strain pre9, stronger effect = lower value 1.02 | locus YGR229C, strain SMI1, stronger effect = lower value 0.997 | locus YGR252W, strain gcn5, stronger effect = lower value 0.983 | locus YHR013C, strain ard1, stronger effect = lower value 0.992 | locus YHR027C, strain rpn1, stronger effect = lower value 0.992 | locus YHR030C, strain SLT2, stronger effect = lower value 1.02 and 1.01 | locus YHR079C, strain IRE1 (second series), stronger effect = lower value 1.02 | locus YHR079C, strain IRE1, stronger effect = lower value 1.02 | locus YHR094C, strain hxt1, stronger effect = lower value 1.03 | locus YHR129C, strain ARP1, stronger effect = lower value 1.02 | locus YHR142W, strain chs7, stronger effect = lower value 0.986 | locus YHR200W, strain rpn10, stronger effect = lower value 1.02 | locus YIL066C, strain RNR3, stronger effect = lower value 1.02 | locus YIL073C, strain SPO22, stronger effect = lower value 1.06 | locus YIL125W, strain kgd1, stronger effect = lower value 1.03 | locus YIR030C, strain dcg1, stronger effect = lower value 1.03 | locus YJL092W, strain hpr5, stronger effect = lower value 0.979 | locus YJL095W, strain BCK1 (second series), stronger effect = lower value 0.993 | locus YJL095W, strain BCK1, stronger effect = lower value 1.03 and 1.01 | locus YJL115W, strain asf1, stronger effect = lower value 0.976 | locus YJL129C, strain trk1, stronger effect = lower value 0.912 | locus YJL134W, strain LCB3, stronger effect = lower value 1.01 | locus YJL154C, strain vps35, stronger effect = lower value 0.968 | locus YJL164C, strain tpk1, stronger effect = lower value 1.01 | locus YJL166W, strain qcr8, stronger effect = lower value 0.978 | locus YJL168C, strain set2, stronger effect = lower value 1.02 | locus YJL187C, strain SWE1 (second series), stronger effect = lower value 1.02 | locus YJL187C, strain SWE1, stronger effect = lower value 0.986 | locus YJR043C, strain POL32, stronger effect = lower value 1.04 | locus YJR066W, strain TOR1, stronger effect = lower value 0.944
